The text below walks through data of ChEMBL document CHEMBL4513216, “Probing the Open Global Health Chemical Diversity Library for Multistage-Active Starting Points for Next-Generation Antimalarials” (ACS Infect Dis, 2020).

The whole screen tested about 68,000 compounds, of which about 2,700 (4%) showed an effect of 50% or more. Only a selection was taken, and strong results are over-represented in it overall.

The test has as its system Plasmodium berghei. Put plainly: Screen against P. berghei liver stage (PbLuc), transformed with Luciferase, at 2uM. The format is functional, HepG2. The conditions noted are these: tested at 2 uM.
Consider `CNC(=O)CN1CCCC12CCN(C(=O)c1ccoc1)CC2`, for which the INHIBITION is 23.09%.
In the case of `CCCN1CCC(c2nc3ccc(NCc4ccccc4)cn3n2)CC1`, the INHIBITION is recorded as 54.65%.
With `O=C(O)c1nnn(Cc2cccc(C(F)(F)F)c2)c1-c1ccccn1`, the INHIBITION is on record as 55.25%.
For the compound `O=C(NC1CCC1)C1=NOC2(CCN(Cc3ccc(F)cc3)C2)C1` (stereo not drawn), the INHIBITION is on record as 34.13%.
As for `Cc1nn(CC(C)C)c(N(C)C)c1CNCc1ccnn1C`, the INHIBITION is 9.97%.
For the compound `CN1CCCC(CCC(=O)NCCc2nnc(N)s2)C1` (stereo not drawn), the INHIBITION is on record as 49.25%.
Under `CC1=C(C(=O)NCCc2n[nH]c3c2CCCC3)C(C)NC(=O)N1` (stereo not drawn) stands -18.23%; under `CCn1ccc(NS(=O)(=O)c2cccc(COC)c2)n1`, -85.71%; under `CN(C)CCN1CCC2(CCN(C(=O)c3cccnc3)CC2)C1=O`, 6.66%.
With `Cc1ccc(OCCCC(=O)Nc2nonc2C)cc1C`, the INHIBITION is reported as -9.17%.
As for `O=C(Cc1cccs1)NCC1(O)CCc2ccccc2C1` (stereo not drawn), the INHIBITION is given as 24.6%.
Turning to `CCn1ccnc1CN1CCCC1c1c(C)nn(C)c1OC` (stereo not drawn), the INHIBITION is on record as -69.19%.
Consider `Cc1cnn(CC2CCCN2Cc2nc3ccccc3n2C)c1` (stereo not drawn), for which the INHIBITION came out at 9.9%.
Turning to `CN(CCCNC(=O)c1ccc(C#N)cc1)CC(F)(F)F`, the INHIBITION is listed as 26.11%.
In the case of `Cn1cc(CN(CC2(O)CNCCOC2)C2CCCCC2)cn1` (stereo not drawn), the INHIBITION is 0.17%.
For the compound `Cc1noc(C(C)N2CCN(CC(=O)N3CCCC3)CC2)n1` (stereo not drawn), the INHIBITION is on record as -14.01%.
With `CC(C)[C@@H]1CN(C(=O)CN(C)Cc2ccccc2)C[C@H]1C(=O)O`, the INHIBITION was determined as 35.46%.
Take `c1ccc(Cc2nc(CNC3CCOC4(CCOCC4)C3)no2)cc1` (stereo not drawn): the INHIBITION is on record as 1.06%.
Under `NC(=O)c1cccc2nc([C@H]3CCN(Cc4ccccc4F)C3)[nH]c12` stands 18.87%.
For `Cc1nc2c(c(NCCc3nccs3)n1)CCN(CC1CC1)CC2`, the INHIBITION was found to be -28.09%.
Turning to `Cc1csc(C(=O)N2CC(S(=O)(=O)C3CCCCC3)C2)c1`, the INHIBITION is reported as -15.37%.
On to `c1csc(N2CCN(c3ncnc4sccc34)CC2)n1`, for which the INHIBITION is 16.93%.
With `Cc1cccc(CN2C[C@@H]3CN(C4CCOCC4)C[C@@H]3C2=O)c1` the figure was 6.22%.
For the compound `O=C(Cc1ccccc1)N1CCOC(c2nc(-c3ncccn3)no2)C1` (stereo not drawn), the INHIBITION is listed as 0.18%.
Regarding `Cc1noc(C(C)C)c1C(=O)N1CCC(n2cccn2)CC1`, the INHIBITION was determined as 22.57%.
Regarding `Cc1cnn(CCC(=O)N2CCN(C(=O)C3CC3)[C@@H]3CS(=O)(=O)C[C@@H]32)c1`, the INHIBITION is reported as 59.94%.
Take `O=C(N[C@@H]1CCN(c2nc3ccccc3o2)C[C@H]1O)c1cnccn1`: the INHIBITION was determined as 26.3%.
With `Cc1ccc(F)cc1C(=O)OCC1CCCN1C(N)=O` (stereo not drawn) the figure was 5.48%; with `Cn1cc(-n2cc3nc(N4CCOCC4)[nH]cc-3c2=O)cn1`, 13.95%; with `CCc1n[nH]c(C2CN(CCCS(C)(=O)=O)CCO2)n1` (stereo not drawn), 24.65%.
For `OC(CNCc1ccccc1C(F)(F)F)c1ccccc1` (stereo not drawn), the INHIBITION is on record as -2.86%.
`CCCC1COCCN1Cc1ccc(NC(C)=O)cc1` (stereo not drawn): the INHIBITION is listed as 48.17%.
In the case of `COc1cc(CCC(=O)NC(C)C)ccc1OCC(F)(F)F`, the INHIBITION turned out to be -56.02%.
With `CCN(Cc1ccco1)C(C)c1nc(C(C)(C)C)no1` (stereo not drawn) the figure was 33.78%; with `CCC(O)C1CCN(C(=O)Nc2nc(-c3ccccc3)ns2)CC1` (stereo not drawn), 57.92%.
Regarding `Cc1cc(CN2CCN(C(=O)CCCc3nc(C(C)C)no3)CC2)on1`, the INHIBITION is given as 26.06%.
`Cc1nn(C)c(Cl)c1C1CCCN1C(=O)c1cnc[nH]1` (stereo not drawn): the INHIBITION is on record as 8.37%.
With `c1csc(-c2nc(CNCCn3cccn3)cs2)c1`, the INHIBITION is reported as 4.18%.
Turning to `CC(C)Cc1nc(CSCC(=O)N2CCC(C)CC2)no1`, the INHIBITION is -32.8%.
Regarding `Cc1cnn(CC2CCCN2Cc2nnc(C(C)C)o2)c1` (stereo not drawn), the INHIBITION was found to be -12.82%.
Turning to `CCCn1cnnc1CNC(=O)C1COc2ccc(OC)cc2C1` (stereo not drawn), the INHIBITION turned out to be 21.14%.
As to `COc1ccc(F)c(CN2CCCC(O)(CNCC(C)(C)C)C2=O)c1` (stereo not drawn), the INHIBITION was found to be 70.81%.
In the case of `Cc1cc(CN2CCC3(CC2)CC(C(=O)O)N(C(=O)C2CC2)C3)oc1C` (stereo not drawn), the INHIBITION worked out at 9.11%.
In the case of `O=C(CCC1CCCC1)N1CCC(c2cc3ncccc3c(O)n2)CC1`, the INHIBITION is listed as 22.39%.
Take `CCc1cn[nH]c1C1CCCN(C(=O)c2ncoc2C(C)C)C1` (stereo not drawn): the INHIBITION is listed as 27.85%.
As for `COc1ccc(Cc2noc(-c3ccc(NC(C)CO)nc3)n2)cc1` (stereo not drawn), the INHIBITION is 43.44%.
With `CCN(Cc1ccncc1)C1CCCN(Cc2ccc(F)cc2Cl)C1` (stereo not drawn) the figure was 32.26%.
With `O=C(NCC(F)(F)F)c1ccc(-c2ccco2)[nH]c1=O` the figure was -5.09%; with `Cc1cc(C)c(S(=O)(=O)Nc2c(C)nc(N(C)C)nc2C)cc1C`, -46.61%; with `COc1cccc(-n2nnc(C(=O)N3CCOC(C)C3)c2C)c1` (stereo not drawn), 32.64%.
For `Cn1cc(N2CCC(NC(=O)c3ccccc3F)C2=O)cn1` (stereo not drawn), the INHIBITION worked out at 63.1%.
Regarding `Cc1nccc(-c2ccccc2)c1C(=O)N1CC[C@](C)(O)C(C)(C)C1`, the INHIBITION was 48.93%.
With `Cc1cnccc1CN1C[C@@H](O)[C@H](Oc2cccc(F)c2)C1` the figure was 8.5%.
For `Cc1nc(SC2CCN(c3sccc3C#N)C2=O)oc1C` (stereo not drawn), the INHIBITION is on record as 32.26%.
With `Cc1ncnc2c1CCN(Cc1cccs1)CC2`, the INHIBITION is -8.24%.
Turning to `N#CCCN1CC(O)CN(C(=O)c2cccc(C(F)(F)F)c2)CC1=O` (stereo not drawn), the INHIBITION is 24.52%.
Regarding `Cc1ccc(CN2CC[C@H]3OCC[C@@]3(COCC(=O)N(C)C)C2)s1`, the INHIBITION was -14.52%.
`Cc1oc(C(=O)O)cc1S(=O)(=O)Nc1ccc(Cl)c(F)c1`: the INHIBITION came to 56.67%.
For `CCc1nc(C)c(CN2CCN(c3ncnc4c(C)csc34)CC2)[nH]1`, the INHIBITION is on record as -3.25%.
As to `Cc1noc(Cl)c1CCC(=O)N1CCN(CC(C)(C)O)CC1`, the INHIBITION is given as 21.89%.
With `CC(C)Oc1ncc(C(=O)N2CCC(CC(N)=O)CC2)cc1Cl`, the INHIBITION came to 64.9%.
Under `Cc1n[nH]c(C2CN(CC(=O)NCCC3=CCCCC3)CCO2)n1` (stereo not drawn) stands 1.27%; under `CCN(CC)CC1CCN(C(=O)CCn2cccn2)CC1`, -13.06%.
As to `COCCCN(C)Cc1nc2c(cnn2C)c(=O)[nH]1`, the INHIBITION was -135.87%.
Under `CN(Cc1ccccc1)C1(C(=O)NCC(N)=O)Cc2ccccc2C1` stands 6.39%.
Consider `Cc1ncc(C(=O)NCCNc2ccncc2)s1`, for which the INHIBITION was determined as -60.22%.
`CN1CCC(Cc2noc(CCc3nc4ccccc4nc3O)n2)CC1`: the INHIBITION is listed as -14%.
With `O=C(O)c1c(-c2cncnc2)ncc2c1CCN(Cc1cccnc1)C2` the figure was 11.98%.
On to `CN(Cc1ccccc1F)C(C(N)=O)c1ccccc1` (stereo not drawn), for which the INHIBITION stood at 24.62%.
Turning to `COC(=O)c1cccc(C(=O)NCc2ccco2)n1`, the INHIBITION is given as -15.05%.
`CCN(CC1CCCO1)C(=O)Nc1ccc(F)cc1OC` (stereo not drawn): the INHIBITION is 22.1%.
Consider `COCCN(Cc1ccccn1)C(=O)Nc1cccnc1N1CCCC1`, for which the INHIBITION was -40.03%.
Take `COCCN1CCC2(CC1)CC(N1CCOCC1)c1ccc(C)cc12` (stereo not drawn): the INHIBITION was found to be 17.47%.
With `CSCc1noc(Cn2ncn3cccc3c2=O)n1` the figure was 46.15%; with `Cc1ccccc1CS(=O)(=O)CC(=O)N(C)Cc1ccccc1F`, -38.35%; with `COc1ccc(F)c(F)c1CN1CCC2(CC1)[C@H](O)C[C@@H]2OCCN`, 57.75%.
Consider `CCNC(=O)[C@@H]1C[C@H](NC(=O)c2cncnc2C)CN1Cc1ccsc1`, for which the INHIBITION is on record as 12.78%.
As to `Cc1ccc(-c2cc(CNC(=O)NC3CCCCNC3=O)on2)cc1` (stereo not drawn), the INHIBITION amounted to 55.7%.
With `CC(NC(=O)Nc1ccc(F)c(F)c1)c1nc[nH]n1` (stereo not drawn) the figure was -5.51%; with `NC1CCC(Nc2nccc(CCC(F)(F)F)n2)CC1` (stereo not drawn), 2.17%; with `CN1C(=O)[C@@H]2CC[C@H]1CN(Cc1cccc(OCc3ccccn3)c1)C2`, 26.75%.
With `CN(C)CCOc1ccc(N(C)S(=O)(=O)c2cnn(C)c2)cc1` the figure was 57.68%.
As for `NC1(C(=O)NCCC2CN(Cc3ccco3)CCO2)CCCC1` (stereo not drawn), the INHIBITION is reported as 18.98%.
Under `O=C(Cc1ccc2c(c1)OCO2)N1CCCN(c2ccccc2)CC1` stands -50.86%; under `O=C(Nc1ccc2c(ccn2CCN2CCOCC2)c1)c1ccccn1`, 13.72%; under `CC(CNC(=O)c1cnccn1)Oc1ccc(F)cc1` (stereo not drawn), 52.84%.
For `CCOC(=O)c1ccc(N2CCN(Cc3c(C)nn(C)c3Cl)CC2)nc1`, the INHIBITION came to 55.7%.
`c1cnnc(N2CCCC2CNCc2cccs2)c1` (stereo not drawn): the INHIBITION was 23.86%.
With `Cn1cnc2cc(C(=O)N3CCN(CCO)[C@@H]4CS(=O)(=O)C[C@@H]43)ccc21` the figure was 55.36%; with `CCN(C)C[C@@H]1CN(Cc2cnc3c(S(C)(=O)=O)cnn3c2)C[C@@H]1CO`, 10.91%; with `CC(C)c1nccc(C2CC(=O)Nc3n[nH]c(C4CCC4)c32)n1` (stereo not drawn), 53.33%.
As to `CC(C)c1cc(C(=O)N[C@@H]2CC[C@@H](Oc3ccccc3)[C@@H]2O)on1`, the INHIBITION amounted to 19.69%.
As to `CCN(CCN(C)C)c1nc(CCN)nc2sc(C)c(C)c12`, the INHIBITION is listed as -6.77%.
Regarding `CC(=O)c1cn(CC(=O)NC(C(=O)O)C(C)C)c2ccccc12` (stereo not drawn), the INHIBITION is recorded as -7.53%.
`COCC1CC2(CCN(Cc3cccc(C#N)c3)CC2)CN1C(C)C` (stereo not drawn): the INHIBITION turned out to be -52.61%.
Turning to `CC(C)NC(=O)N1CCc2onc(C(=O)Nc3cccnc3)c2C1`, the INHIBITION stood at 18.87%.
Consider `Cc1ccc(C(=O)Nc2ccc(OC3CCN(C)CC3)cc2)c(C)c1`, for which the INHIBITION is reported as 55.84%.
With `COCC(O)CN(C)C(=O)NC1CCN(Cc2ccccn2)CC1` (stereo not drawn) the figure was 54.85%; with `CN(C)C(=O)C1OC2(CCN(C(=O)c3ccoc3)CC2)c2ccccc21` (stereo not drawn), 25.43%; with `Cc1ccc(C(=O)N2CCn3c(COCC4CC4)cnc3C2C)nc1` (stereo not drawn), -4.95%.
As for `O=C([C@@H]1C[C@@H]2CCN(C3CCOCC3)C[C@H]2O1)N1CCCC1`, the INHIBITION stood at -26.64%.
On to `CC(C(=O)NCCc1cccs1)N1CCC(n2ccnc2)CC1` (stereo not drawn), for which the INHIBITION was -22.69%.
For the compound `Cc1nc(COc2ccc(CNCCn3cccn3)cc2)cs1`, the INHIBITION came out at 12.01%.
